According to the supplement of paper PMC10849652:
Of roughly 8,800 targets only a part is listed; those with a hit were picked by preference. About 0.5% of all pairs of compound and target were hits. Values without a mark were called inactive.

What was measured:
Assay in all cases: log2 fold change, soluble protein after heating vs DMSO (PISA); higher = thermal stabilisation; K562 lysate, 10 uM; active = over 0.2 and 3.5 SD of the protein, either way, in both replicates (recomputed)
nilotinib = compound: Cc1cn(-c2cc(NC(=O)c3ccc(C)c(Nc4nccc(-c5cccnc5)n4)c3)cc(C(F)(F)F)c2)cn1 [nilotinib]
Outline: (§1)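 Thermal stability, expressed as log-two fold change relative to solvent controls, is given from duplicates. Crude K562 extract in PBS pH 7.4 with 1 mM MgCl2, at 1 mg/mL protein, was treated with 10 μM compound for 30 min and heated in aliquots for 3 min across 48°C-58°C. After pooling, adjustment to 0.5% NP-40 at 4°C and centrifugation at 21,000xg for 90 min, supernatant protein was measured by TMTpro 16plex LC-MS/MS with channel sums equalised.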

[1] = compound: Cc1nc(Nc2n[nH]c3c2CN(C(=O)N[C@H](CN(C)C)c2ccccc2)C3(C)C)c2sccc2n1
Outline: as §1

dasatinib = compound: Cc1nc(Nc2ncc(C(=O)Nc3c(C)cccc3Cl)s2)cc(N2CCN(CCO)CC2)n1 [dasatinib]
Outline: as §1

[2] = compound: Cc1ncc(-c2ccnc(Nc3ccc(S(C)(=O)=O)cc3)n2)n1C(C)C
Outline: as §1

[3] = compound: Cn1cc(-c2ccc3c(c2)CCN3C(=O)Cc2cccc(C(F)(F)F)c2)c2c(N)ncnc21
Outline: as §1

quisinostat = compound: Cn1cc(CNCC2CCN(c3ncc(C(=O)NO)cn3)CC2)c2ccccc21 [quisinostat]
Outline: as §1

tipifarnib = compound: Cn1cncc1[C@@](N)(c1ccc(Cl)cc1)c1ccc2c(c1)c(-c1cccc(Cl)c1)cc(=O)n2C [tipifarnib]
Outline: as §1

[4] = compound: NC(=O)Nc1cc(-c2cccc(F)c2)sc1C(=O)N[C@H]1CCCNC1
Outline: as §1

[5] = compound: NC(=O)c1cnc(N[C@@H]2CCCC[C@@H]2N)nc1Nc1cccc(-n2nccn2)c1
Outline: as §1

[6] = compound: NC1(c2ccc(-c3nc4ccn5c(=O)[nH]nc5c4cc3-c3ccccc3)cc2)CCC1
Outline: as §1

[7] = compound: NCC(=O)Nc1ccc(-n2nc(C(F)(F)F)cc2-c2ccc3c(ccc4ccccc43)c2)cc1
Outline: as §1

vorinostat = compound: O=C(CCCCCCC(=O)Nc1ccccc1)NO [vorinostat]
Outline: as §1

silmitasertib = compound: O=C(O)c1ccc2c(c1)nc(Nc1cccc(Cl)c1)c1ccncc12 [silmitasertib]
Outline: as §1

[8] = compound: O=C1NC(=O)C(c2cnc3ccccn23)=C1c1cn2c3c(cc(F)cc13)CN(C(=O)N1CCCCC1)CC2
Outline: as §1

entospletinib = compound: c1cn2cc(-c3ccc4cn[nH]c4c3)nc(Nc3ccc(N4CCOCC4)cc3)c2n1 [entospletinib]
Outline: as §1

Sequence of UniProt Q8N9F7 (Q8N9F7 whole entry, looked up): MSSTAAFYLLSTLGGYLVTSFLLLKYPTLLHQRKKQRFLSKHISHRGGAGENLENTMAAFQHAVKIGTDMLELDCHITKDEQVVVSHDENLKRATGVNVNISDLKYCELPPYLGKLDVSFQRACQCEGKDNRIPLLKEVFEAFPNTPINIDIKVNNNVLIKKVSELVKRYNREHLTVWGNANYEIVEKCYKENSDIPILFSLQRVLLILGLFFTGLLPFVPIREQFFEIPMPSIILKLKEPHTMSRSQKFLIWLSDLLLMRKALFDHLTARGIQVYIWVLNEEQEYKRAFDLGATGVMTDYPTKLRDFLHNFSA
Sequence of UniProt O14772 (O14772 whole entry, looked up): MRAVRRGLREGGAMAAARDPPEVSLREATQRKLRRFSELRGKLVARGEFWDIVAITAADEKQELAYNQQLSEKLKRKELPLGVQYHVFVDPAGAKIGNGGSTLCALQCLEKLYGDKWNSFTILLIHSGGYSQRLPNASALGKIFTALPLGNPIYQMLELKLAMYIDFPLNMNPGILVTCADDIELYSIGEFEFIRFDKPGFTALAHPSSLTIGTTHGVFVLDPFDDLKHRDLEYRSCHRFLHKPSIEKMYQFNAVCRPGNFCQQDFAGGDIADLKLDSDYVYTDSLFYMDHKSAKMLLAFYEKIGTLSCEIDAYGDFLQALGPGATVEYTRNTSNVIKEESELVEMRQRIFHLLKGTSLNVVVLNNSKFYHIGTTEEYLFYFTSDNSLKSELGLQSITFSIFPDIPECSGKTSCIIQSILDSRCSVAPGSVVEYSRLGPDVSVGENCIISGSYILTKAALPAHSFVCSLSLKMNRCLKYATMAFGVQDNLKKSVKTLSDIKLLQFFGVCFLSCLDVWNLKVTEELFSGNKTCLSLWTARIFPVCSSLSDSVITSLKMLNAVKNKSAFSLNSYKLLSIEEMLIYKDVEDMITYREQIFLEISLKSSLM
Sequence of UniProt Q8NEZ5 (Q8NEZ5 whole entry, looked up): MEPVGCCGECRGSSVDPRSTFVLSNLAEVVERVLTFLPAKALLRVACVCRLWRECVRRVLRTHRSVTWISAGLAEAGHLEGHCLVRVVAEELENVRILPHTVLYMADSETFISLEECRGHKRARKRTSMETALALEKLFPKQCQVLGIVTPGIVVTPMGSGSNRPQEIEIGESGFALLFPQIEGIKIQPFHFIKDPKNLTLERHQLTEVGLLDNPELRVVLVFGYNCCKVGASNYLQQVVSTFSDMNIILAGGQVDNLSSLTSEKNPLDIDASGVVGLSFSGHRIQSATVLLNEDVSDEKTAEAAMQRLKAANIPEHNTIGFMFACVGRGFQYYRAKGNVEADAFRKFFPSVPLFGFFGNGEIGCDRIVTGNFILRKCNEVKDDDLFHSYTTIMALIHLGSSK
Sequence of UniProt Q9Y613 (Q9Y613 whole entry, looked up): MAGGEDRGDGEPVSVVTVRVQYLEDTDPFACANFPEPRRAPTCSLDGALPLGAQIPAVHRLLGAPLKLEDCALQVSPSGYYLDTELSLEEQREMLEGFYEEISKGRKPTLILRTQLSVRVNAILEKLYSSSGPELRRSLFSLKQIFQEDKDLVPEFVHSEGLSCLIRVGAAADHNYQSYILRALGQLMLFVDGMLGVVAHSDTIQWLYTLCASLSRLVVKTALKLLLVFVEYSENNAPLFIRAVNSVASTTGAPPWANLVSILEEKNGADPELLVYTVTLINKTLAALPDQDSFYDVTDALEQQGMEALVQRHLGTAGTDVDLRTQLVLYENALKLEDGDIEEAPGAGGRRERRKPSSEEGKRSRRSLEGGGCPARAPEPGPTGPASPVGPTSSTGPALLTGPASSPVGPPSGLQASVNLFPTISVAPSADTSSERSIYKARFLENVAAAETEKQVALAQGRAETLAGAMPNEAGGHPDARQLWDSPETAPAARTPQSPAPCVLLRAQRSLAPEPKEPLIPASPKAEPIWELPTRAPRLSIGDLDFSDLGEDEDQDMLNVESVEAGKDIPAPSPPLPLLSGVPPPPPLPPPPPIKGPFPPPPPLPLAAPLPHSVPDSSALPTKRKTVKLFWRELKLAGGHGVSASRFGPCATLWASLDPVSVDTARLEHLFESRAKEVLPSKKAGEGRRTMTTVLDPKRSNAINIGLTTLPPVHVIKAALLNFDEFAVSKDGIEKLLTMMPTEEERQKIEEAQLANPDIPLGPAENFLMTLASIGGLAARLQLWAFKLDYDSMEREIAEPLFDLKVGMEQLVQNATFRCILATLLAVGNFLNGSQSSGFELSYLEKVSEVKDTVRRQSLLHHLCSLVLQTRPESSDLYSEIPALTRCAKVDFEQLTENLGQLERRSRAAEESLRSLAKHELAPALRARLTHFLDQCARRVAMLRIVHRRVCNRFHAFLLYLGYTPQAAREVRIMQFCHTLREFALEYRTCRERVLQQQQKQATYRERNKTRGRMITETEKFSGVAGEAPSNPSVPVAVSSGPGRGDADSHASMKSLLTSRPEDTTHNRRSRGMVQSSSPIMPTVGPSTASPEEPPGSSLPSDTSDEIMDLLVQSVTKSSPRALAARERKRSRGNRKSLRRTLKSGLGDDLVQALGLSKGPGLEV
Sequence of UniProt Q96KP1 (Q96KP1 whole entry, looked up): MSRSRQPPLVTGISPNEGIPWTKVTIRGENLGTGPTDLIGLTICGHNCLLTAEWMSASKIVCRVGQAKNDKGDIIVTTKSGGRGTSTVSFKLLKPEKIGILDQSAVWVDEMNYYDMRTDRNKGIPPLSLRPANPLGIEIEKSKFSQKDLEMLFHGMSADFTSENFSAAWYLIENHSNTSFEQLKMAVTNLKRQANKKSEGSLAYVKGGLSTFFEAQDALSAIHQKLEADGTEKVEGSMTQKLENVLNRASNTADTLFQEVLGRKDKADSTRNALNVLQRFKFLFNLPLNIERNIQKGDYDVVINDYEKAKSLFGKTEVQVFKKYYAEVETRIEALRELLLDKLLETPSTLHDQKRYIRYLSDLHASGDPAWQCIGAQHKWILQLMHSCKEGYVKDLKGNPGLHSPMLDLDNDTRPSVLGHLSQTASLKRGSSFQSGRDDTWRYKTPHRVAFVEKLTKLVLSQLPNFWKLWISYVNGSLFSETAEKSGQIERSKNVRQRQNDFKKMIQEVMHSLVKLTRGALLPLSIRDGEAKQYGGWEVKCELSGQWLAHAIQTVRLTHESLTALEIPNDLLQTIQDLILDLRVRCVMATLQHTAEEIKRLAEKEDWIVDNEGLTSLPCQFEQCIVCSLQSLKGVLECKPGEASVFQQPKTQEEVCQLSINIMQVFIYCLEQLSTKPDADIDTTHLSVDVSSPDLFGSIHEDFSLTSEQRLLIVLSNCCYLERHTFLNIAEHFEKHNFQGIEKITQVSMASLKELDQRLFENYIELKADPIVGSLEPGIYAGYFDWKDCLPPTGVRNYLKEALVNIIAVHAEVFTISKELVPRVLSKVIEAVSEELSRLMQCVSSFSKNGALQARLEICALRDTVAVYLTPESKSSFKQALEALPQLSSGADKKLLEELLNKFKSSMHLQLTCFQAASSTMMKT
Sequence of UniProt Q9H410 (Q9H410 whole entry, looked up): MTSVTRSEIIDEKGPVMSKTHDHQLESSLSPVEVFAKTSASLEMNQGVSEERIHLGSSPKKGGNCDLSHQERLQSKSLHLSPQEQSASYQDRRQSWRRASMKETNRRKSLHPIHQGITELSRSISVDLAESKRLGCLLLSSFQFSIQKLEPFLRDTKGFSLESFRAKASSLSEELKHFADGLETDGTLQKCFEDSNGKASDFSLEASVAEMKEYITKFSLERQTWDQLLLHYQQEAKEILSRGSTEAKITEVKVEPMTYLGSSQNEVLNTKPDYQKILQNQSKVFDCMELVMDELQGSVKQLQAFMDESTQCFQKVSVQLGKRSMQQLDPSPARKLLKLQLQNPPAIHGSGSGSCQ
Sequence of UniProt Q8IY81 (Q8IY81 whole entry, looked up): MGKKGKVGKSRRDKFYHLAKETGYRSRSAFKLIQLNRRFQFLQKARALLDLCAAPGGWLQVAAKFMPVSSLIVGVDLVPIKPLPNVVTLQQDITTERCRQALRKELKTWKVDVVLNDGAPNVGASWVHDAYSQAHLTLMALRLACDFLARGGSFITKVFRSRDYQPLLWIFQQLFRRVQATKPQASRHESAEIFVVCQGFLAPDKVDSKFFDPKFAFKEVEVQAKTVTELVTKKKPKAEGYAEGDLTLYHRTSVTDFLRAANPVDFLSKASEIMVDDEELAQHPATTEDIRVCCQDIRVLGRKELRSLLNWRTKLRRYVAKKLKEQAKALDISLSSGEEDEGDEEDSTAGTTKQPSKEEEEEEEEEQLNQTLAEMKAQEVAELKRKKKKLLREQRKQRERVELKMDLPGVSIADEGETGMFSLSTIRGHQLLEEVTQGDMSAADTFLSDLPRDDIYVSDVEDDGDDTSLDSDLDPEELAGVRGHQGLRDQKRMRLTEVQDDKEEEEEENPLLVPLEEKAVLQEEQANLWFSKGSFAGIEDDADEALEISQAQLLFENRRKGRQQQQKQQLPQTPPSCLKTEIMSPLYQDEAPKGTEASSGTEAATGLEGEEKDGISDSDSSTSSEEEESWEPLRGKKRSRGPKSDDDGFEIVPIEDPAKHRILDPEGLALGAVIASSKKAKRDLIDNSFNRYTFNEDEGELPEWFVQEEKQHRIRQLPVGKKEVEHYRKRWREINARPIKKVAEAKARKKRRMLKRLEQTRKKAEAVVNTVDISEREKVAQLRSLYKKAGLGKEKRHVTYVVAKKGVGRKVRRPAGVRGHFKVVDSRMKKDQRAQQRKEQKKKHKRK
Sequence of UniProt Q9BPY3 (Q9BPY3 whole entry, looked up): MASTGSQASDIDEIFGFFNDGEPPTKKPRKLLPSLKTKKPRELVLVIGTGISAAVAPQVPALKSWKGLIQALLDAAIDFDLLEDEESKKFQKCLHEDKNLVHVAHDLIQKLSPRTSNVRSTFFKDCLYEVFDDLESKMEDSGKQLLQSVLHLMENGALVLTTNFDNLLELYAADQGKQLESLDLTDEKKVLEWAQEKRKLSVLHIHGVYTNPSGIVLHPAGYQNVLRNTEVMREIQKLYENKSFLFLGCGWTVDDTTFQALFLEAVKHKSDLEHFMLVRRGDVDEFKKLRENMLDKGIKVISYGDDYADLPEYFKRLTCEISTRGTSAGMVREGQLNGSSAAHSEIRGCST

Target	log2 fold change (nilotinib)	log2 fold change [1]	log2 fold change (dasatinib)	log2 fold change [2]	log2 fold change [3]	log2 fold change (quisinostat)	log2 fold change (tipifarnib)	log2 fold change [4]	log2 fold change [5]	log2 fold change [6]	log2 fold change [7]	log2 fold change (vorinostat)	log2 fold change (silmitasertib)	log2 fold change [8]	log2 fold change (entospletinib)
FANCI (UniProt Q9NVI1)	-0.022	-0.011	-0.069	0.028	0.049	-0.065	0.01	0.061	0.027	-0.027	0.002	-0.389 (active)	0.062	0.018	0.039
FBXO38 (UniProt Q6PIJ6)	0.157	-0.203	-0.03	-0.125	-0.069	-0.028	-0.071	0.026	-0.031	0.012	-0.029	-0.393	0.34	-0.159	-0.173
FAM118B (UniProt Q9BPY3)	-0.018	0.002	-0.039	-0.009	-0.008	-0.06	-0.015	0.021	0.032	-0.007	0	-0.273 (active)	0.018	0	-0.005
EEF1A1P5 (UniProt Q5VTE0)	-0.055	0.005	-0.172	-0.083	0.005	-0.054	0.008	0.016	0.006	-0.013	0.04	-0.311 (active)	-0.017	0.005	0.033
FPGT (UniProt O14772)	-0.006	-0.004	-0.057	0.029	-0.014	-0.105	-0.036	0.046	0.035	-0.03	-0.014	-0.574 (active)	0.008	-0.015	-0.062
FBXO22 (UniProt Q8NEZ5)	0.005	0.021	-0.028	-0.036	0.025	-0.047	0.034	0.012	-0.007	-0.016	0.014	-0.477 (active)	-0.022	-0.018	0.014
FHOD1 (UniProt Q9Y613)	0.005	0.017	-0.05	-0.007	0.002	0.017	-0.017	0.039	0.014	0.023	-0.018	-0.47 (active)	0.008	-0.02	-0.002
FXR1 (UniProt P51114)	-0.139	0.031	0.028	-0.011	0.018	-0.057	-0.005	0.024	-0.001	-0.047	-0.006	-0.257 (active)	0.045	-0.041	0.023
ETFRF1 (UniProt Q6IPR1)	-0.038	0.032	-0.01	-0.02	0.062	0.088	0.117	-0.028	0.071	0.046	0.03	0.24 (active)	-0.043	0.051	
GDPD1 (UniProt Q8N9F7)	-0.047	0.011	0.026	0.011	-0.05	-0.056	0.024	-0.02	0.053	-0.017	-0.137	0.056	0.033	0.177	-0.092
EEF1AKMT4 (UniProt P0DPD7)	-0.01	-0.064	-0.051	0.04	-0.109	0.075	0.004	0.105	0.096	-0.064	0.053	-0.312 (active)	0.029	0.035	0.012
FYCO1 isoform 4 (UniProt Q9BQS8)	-0.02	-0.022	0.011	0.016	0.031	-0.014	-0.012	0.019	0.015	-0.008	-0.002	-0.002	0.047	0.033	-0.002
EDARADD (UniProt Q8WWZ3)	0.076	-0.036	-0.004	0.008	0.023	0.07	0.065	-0.05	-0.032	0.019	0.022	-0.168	0.02	-0.05	-0.057
DSTN (UniProt P60981)	0.01	0.012	-0.013	0.009	0.034	0.045	-0.005	-0.022	0.022	-0.008	-0.012	-0.34 (active)	0.014	-0.031	-0.021
ESYT2 (UniProt H7BXI1)	0.016	-0.017	-0.01	0.037	0.02	0.027	0.009	-0.015	-0.031	-0.051	-0.041	0.243 (active)	-0.002	-0.002	0.019
DSN1 (UniProt Q9H410)	-0.006	0.023	-0.022	0.001	0.011	-0.015	-0.015	0.05	0.014	0.031	-0.028	-0.358 (active)	-0.007	0.008	-0.017
EXOC2 (UniProt Q96KP1)	0.009	0.018	-0.041	-0.009	0.022	-0.088	-0.022	0.062	-0.003	-0.029	-0.012	-0.361 (active)	0.031	0.022	0.024
EMC7 (UniProt Q9NPA0)	0.047	-0.015	-0.022	0.027	0.001	-0.006	-0.014	-0.003	0.014	-0.073	0.015	0.085	-0.007	-0.018	-0.023
ELAVL4 (UniProt P26378)	-0.07	-0.062	0.006	0.092	0.039	-0.07	-0.06	0.07	0.01	0.024	0.016	-0.402 (active)	-0.046	0.004	-0.067
EED, A0A5F9ZI63	-0.019	0.035	-0.022	-0.005	-0.027	0	0.006	0.026	-0.006	-0.015	-0.022	-0.227 (active)	0.043	-0.018	0.009
FTSJ3 (UniProt Q8IY81)	0.001	-0.025	0.021	0.016	-0.001	0.066	-0.046	0.047	0.033	-0.015	-0.034	0.068	0.017	0.012	-0.043
